Source: PubChem BioAssay
In the library only some 14% were active in any assay of this set; here they are far more common.
Giardia FBPA inh: Giardia lamblia aldolase inhibition; A8B2U2; purified Giardia FBPA; AID 2451; Potency, µM (top dose mostly 59.6 µM), without a hit: top-dose activity, negative = inhibition, hits mostly inhibitors; hit rate 0.71% among 290,000; further: potency means the concentration at half of the fitted maximal effect; on the % scale 0 is the no-effect control and ±100 the full control effect; nearly all actives have a fitted effect of over 55% in size
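Giardia FBPA (40 nM reagent) was preincubated 10 min at RT with compound (up to 57.5 uM final), then substrate plus GAPDH/TPI/NAD/arsenate coupling system with diaphorase/resazurin was added; resorufin fluorescence (525/598 nm) was read after 20 min.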
NS1 function inh: influenza NS1 inhibition; Potency, µM (titrated, usually from 46.1 µM), for the others: top-dose activity, positive = more growth; hit rate 0.4% among 270,000; AID 2326; calls by dose curve; further: potency means the concentration at half of the fitted maximal effect; actives are rising curves; nearly all actives have a fitted effect of over 50% in size
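In this qHTS, NS1 from influenza A is expressed in budding yeast, where it slows growth. Cells are switched from glucose to 2% galactose medium (pH 6.0, -URA), treated with compound, and growth recovery is read at OD600.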
LmPK inhibitor: LmPK (Leishmania mexicana) enzyme inhibition. hit rate 0.37% among 290,000. Potency, µM (doses to about 57.5 µM), inactives show top-dose activity change, negative = inhibition, hits mostly inhibitors. AID 1721. purified LmPK, Kinase-Glo ATP luminescence, 1 h; further: potency means the concentration at half of the fitted maximal effect; on the % scale 0 is the no-effect control and ±100 the full control effect
Target sequence (Q27686 whole entry, looked up): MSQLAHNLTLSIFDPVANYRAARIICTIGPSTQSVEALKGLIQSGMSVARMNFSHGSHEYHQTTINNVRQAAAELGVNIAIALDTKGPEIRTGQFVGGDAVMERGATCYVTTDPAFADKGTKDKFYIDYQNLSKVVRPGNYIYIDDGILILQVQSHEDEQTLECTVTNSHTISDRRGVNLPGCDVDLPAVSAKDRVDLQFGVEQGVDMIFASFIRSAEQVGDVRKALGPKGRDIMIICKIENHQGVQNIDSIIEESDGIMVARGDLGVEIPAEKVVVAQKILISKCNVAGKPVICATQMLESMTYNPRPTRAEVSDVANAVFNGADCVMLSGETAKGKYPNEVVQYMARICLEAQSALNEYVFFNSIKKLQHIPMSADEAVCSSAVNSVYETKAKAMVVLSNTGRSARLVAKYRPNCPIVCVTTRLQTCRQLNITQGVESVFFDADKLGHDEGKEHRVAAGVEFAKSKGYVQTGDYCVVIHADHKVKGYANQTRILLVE
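ATP generated from ADP (0.1 mM) and PEP (0.5 mM) by 0.1 nM LmPK over 1 h at room temperature (pH 7.2 imidazole buffer) was detected by coupled luciferase luminescence. Values were normalized to uninhibited and no-enzyme wells.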
Shiga toxin inh: blocks Shiga toxin action in Vero cells. Vero cells, Shiga toxin protein synthesis inhibition reporter. inhibition, % at 38.7 µM. hit rate 9.2% among 290,000. AID 2315; in the data active means inhibition mostly above about 28%, no sharp cut-off; inactive means mostly below about 43%; further: 0% is about no effect
CHX counter: affects cycloheximide protein synthesis inhibition readout, counter-screen; cell reporter, cycloheximide protein synthesis inhibition counterscreen; max response, %; hit rate 12% among 300,000; AID 2314; in the data active means max response mostly above about 13%, no sharp cut-off; inactive means mostly below about 14%; further: read at 38.3 µM for the half of the compounds with a filed dose; 0% is about no effect
* = called active by the depositor; ? = inconclusive; . = no result given; [ ] = dose if it differs, or a comment. Unless noted, the call rests on the fitted dose curve; in most records, active means well fitted curve in the direction sought with a large enough effect; inconclusive means small, poorly fitted or top-dose-only effect, or another doubt; inactive means no such curve, though single readings can be large; an effect the other way counts as inactive or inconclusive.

SMILES	Giardia FBPA inh	NS1 function inh	LmPK inhibitor	Shiga toxin inh	CHX counter
Oc1ccc(/C=N/n2c(-c3ccco3)csc2=Nc2cccnc2)c(O)c1	-2%	?	-5%	-9	-6
CC(C)CC(=O)Nc1ccc2c(c1)OCO2	1%	1%	2%	30	19
CCCC(=O)Nc1nnc(SCC)s1	-1%	16%	4%	38*	19*
C=CCN(C(=O)CSC1=NC(=O)CN1C(C)=O)c1nc(C)c(-c2ccccc2)s1	-2%	4%	3%	50	30*
O=C(c1ccc(F)c([N+](=O)[O-])c1)N1CC2CC(C1)c1cccc(=O)n1C2 (centres undefined)	1%	5%	1%	105*	44*
O=C1Nc2ccccc2O/C1=C\c1ccccc1Br	-2%	0%	1%	-3	2
CC=C(/C(=C/C)c1ccc(O)cc1)c1ccc(O)cc1	5%[21.7 µM]	.	.	.	.
Cc1ccccc1-c1nc(-c2ccc(Br)o2)no1	-4%	-30%	-3%	97*	44*
O=C(Nc1ccc(S(=O)(=O)N2CCCC2)cc1)C1COc2ccccc2O1 (centres undefined)	0%	-65%	5%	10	1
C/C(=N\NC(=O)c1ccc(Cl)cc1)c1ccc(Br)s1	-1%	-19%	-1%	90*	29*
COc1ccc(C(=O)NC(=S)Nc2cccnc2)cc1OC	?	3%	-14%	4	24
Cc1cc(Cl)ccc1NS(=O)(=O)c1c(C)[nH]c(=O)[nH]c1=O	5%	3%	-3%	17	-2
CC[C@H](C)[C@H](NC(=O)[C@H](Cc1ccc(O)cc1)NC(=O)[C@@H](NC(=O)[C@@H](N)CCCN=C(N)N)C(C)C)C(=O)N[C@@H](Cc1cnc[nH]1)C(=O)N1CCC[C@H]1C(=O)N[C@@H](Cc1ccccc1)C(=O)O	3%	.	.	-11	1
COc1ccc(-n2ncc3c(NCc4cccnc4)ncnc32)cc1	-7%	-2%	-5%	86*	52*
CN(CCc1ccccc1)C1CCCN(C(=O)Cn2cccn2)C1 (centres undefined)	.	0%	-5%	-7	2
Cc1ccc2nc(=O)c(NNc3ccccc3)cnc2c1	0%	6%	-3%	21	23*
COC(CNC(=O)c1cccnc1)OC	3%	3%	-5%	-6	-3
Nc1nc(SCC(=O)c2cc3ccccc3o2)n[nH]1	?	-2%	2%	29	8
COc1ccccc1C(=O)NNC(=O)C1CC=CCC1 (centres undefined)	7%	-14%	-1%	34	25*
CCCn1nnc(NC(=O)c2ccc(OC)cc2)n1	2%	0%	-17%	43	37*
Cc1nc2ccccc2c(=O)n1NC(=O)c1ccc(Cl)cc1	7%	1%	5%	11	1
Cn1c(/C(C#N)=C/c2ccncc2)nc2ccccc21	0%	5%	-4%	18	7
FC(F)(F)c1cccc(NC(=S)Nc2cccc(NC(=S)Nc3cccc(C(F)(F)F)c3)n2)c1	-4%	-3%	7%	44*	24*
CCCCCCCCCCCCCCCC(=O)NCC(=O)O	-1%	.	.	.	.
CCc1ccc(OCCCCCn2ccnc2)cc1	?	-20%	1%	-1	3
SMILES	Giardia FBPA inh	NS1 function inh	LmPK inhibitor	Shiga toxin inh	CHX counter
O=C(N/N=C/c1ccc[nH]1)c1ccc2c(c1)OCO2	-20%	.	-6%	109*	37*
O=C(NC(=S)Nc1ccccc1Cl)C1CC1	.	-8%	-4%	38	45*
CC(C)c1c(C(=O)N/N=C/c2ccccc2OCc2c(F)cccc2Cl)nnn1-c1nonc1N	-2%	9%	0%	-5	0
CCCC[C@H](NC(C)=O)C(=O)N[C@@H](CCC(=O)O)C(=O)N[C@@H](Cc1cnc[nH]1)C(=O)N[C@H](Cc1ccccc1)C(=O)N[C@@H](CCCN=C(N)N)C(=O)N[C@H](Cc1c[nH]c2ccccc12)C(=O)NCC(N)=O	5%	.	.	-7	-7
COc1ccc(OC)c2c(N3CC(C)OC(C)C3)cc(C(F)(F)F)nc12 (centres undefined)	1%	-3%	-3%	78*	21*
CCN1C(=NCc2ccco2)N[C@@H](c2cccc(F)c2)C(C(=O)OC)=C1C	11%	7%	-7%	15	-4
Cn1c(=O)c(-c2cccs2)nc2cnc(Oc3ccccc3)nc21	-2%	.	.	.	.
Cc1ccc(-n2ncc3c(=O)n(CC(=O)OCc4ccccc4)cnc32)cc1	0%	2%	4%	57	31*
Cc1ccccc1NC(=O)c1ccc2c(c1)N(C)CCS2	-9%	-8%	-2%	32*	28*
S=C1NC2(CCCC2)Nc2ccccc21	?	7%	-6%	103*	38*
O=C(NCc1ccccn1)Nc1cccc(F)c1	7%	-1%	2%	39*	26*
Cc1cccc(Nc2nc(N)c([N+](=O)[O-])c(NCc3ccco3)n2)c1	-8%	25%	-2%	21	-3
Cc1[nH]c(=O)[nH]c(=O)c1S(=O)(=O)Nc1ccc(Br)cc1F	0%	-1%	0%	-6	-2
Cc1cccc(/C(N)=N/OC(=O)CCC2CCCCC2)c1	0%	-28%	-26%	29	18
O=C(/C=C/NNC(=O)c1ccccc1O)c1ccccc1	-6%	10%	1%	.	32*
COc1cccc(OC)c1C(=O)Nc1nnc(-c2cccs2)s1	-1%	0%	0%	1	2
O=C(Nc1nc2ccsc2c(=O)s1)C1CCC1	-7%	-1%	-14%	55*	41*
CC(C)Sc1nnc(Nc2ccccc2)s1	-10%	-50%	-5%	143*	37*
CCOC(=O)N/C(N)=N/c1nc2ccccc2s1	15%	-12%	0%	66*	34*
Cc1cc(C(=O)COc2cccnc2[N+](=O)[O-])c(C)n1-c1ccccc1	-9%	8%	-1%	56*	59*
CCSc1nnc2c(n1)OC(C)(C)Nc1ccccc1-2	-6%	5%	3%	65*	34*
Cc1cc(SCC(=O)c2ccc(Cl)cc2)nc(=O)[nH]1	5%	15%	-3%	52*	43*
CN(C)c1ccnc(C(=O)O)c1	-2%	.	0%	10	15
CCSc1nnc(-c2c[nH]c3ccccc23)o1	-1%	-37%	0%	88*	44*
COc1ccccc1CNc1ncncc1-c1ccccc1OC	14%	.	.	.	.
SMILES	Giardia FBPA inh	NS1 function inh	LmPK inhibitor	Shiga toxin inh	CHX counter
Cc1cccn2c(NC(=O)c3ccccc3F)c(-c3ccccc3)nc12	4%	1%	3%	-5	2
Nc1nc(SCC(=O)Nc2ccc([N+](=O)[O-])cc2)[nH]c(=O)c1NC(=O)c1ccc(Br)o1	.	7%	-3%	16	-1
CCCc1cc(C(=O)Nc2ccc(C#N)cc2)no1	7%	-19%	-5%	34	15*
C=CCOc1c(OC)cc(/C=N/Nc2cccc(C(=O)O)c2)c(Br)c1Br	3%	-15%	4%	187*	50*
CCCc1cc2c(cc1NC(=O)c1ccc(C(C)(C)C)cc1)OCO2	-12%	-10%	-8%	29*	22*
CCOC(=O)N1CCN(C(=O)COc2ccc(Cl)c(C)c2)CC1	1%	0%	-3%	21	7
